Laboratory results taken from PubChem BioAssay (Tox21).
Inconclusive results are not listed. The source made the active and inactive calls. Unless noted, the call rests on the fitted dose curve; in most records, active means well fitted curve in the direction sought with a large enough effect in the repeat runs; inconclusive means weak or mixed curves; inactive means no such curve, though single readings can be large; an effect the other way counts as inactive or inconclusive.

Experiments:
[1] = qHTS assay for small molecule agonists of the p53 signaling pathway (AID 651631; calls by dose curve; further: nearly all actives have a fitted effect of over 15% in size)
Summary of the method: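 Readout was fluorescence from the LiveBLAzer FRET substrate, applied for 2 h at room temperature after 16 h compound exposure at 37 °C. Cells were the p53RE-bla HCT-116 line, with beta-lactamase driven by p53 response elements.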

[2] = qHTS assay for small molecules that induce genotoxicity in human embryonic kidney cells expressing luciferase-tagged ATAD5 (AID 651632); further: nearly all actives have a fitted effect of over 15% in size
Summary of the method: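 Luminescent reporter readout, HEK293T ATAD5-luc line: 16 hr drug exposure (37C, 5% CO2) followed by Amplite, 30 min RT.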

[3] = qHTS assay for small molecule agonists of the p53 signaling pathway - cell viability (AID 651633; calls by dose curve; further: nearly all actives have a fitted effect of over 30% in size)
Summary of the method: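 p53RE-bla cells, seeded at 4,000 per well and rested 5 h at 37 C/5% CO2, received compounds in DMSO for 16 h at 37 C. CellTiter-Glo was then added, and luminescence was read after 30 min at room temperature to gauge cytotoxicity.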

[4] = qHTS assay for small molecules that induce genotoxicity in human embryonic kidney cells expressing luciferase-tagged ATAD5 - cell viability (AID 651634; calls by dose curve; further: nearly all actives have a fitted effect of over 25% in size)
Summary of the method: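 Viability read: CellTiter-Fluor fluorescence, 30 min at 37C. Cells: HEK293T, luciferase-tagged ATAD5. Exposure: 15.5 hr, 37C, 5% CO2, compound or DMSO vehicle.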

[5] = qHTS assay for small molecule disruptors of the mitochondrial membrane potential - cell viability (AID 720634; calls by dose curve;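 further: human HepG2 liver cancer cells; nearly all actives have a fitted effect of over 20% in size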)
Summary of the method: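 HepG2, 1 hr compound, 37 C. ATP luminescence via CellTiter-Glo, 30 min RT, same well as m-MPI.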

[6] = qHTS assay to test for compound auto fluorescence at 590 nm (red) in HepG2 cells (AID 720674)
Summary of the method: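 Rose Bengal sodium served as the red fluorophore standard. HepG2 monolayers (overnight attachment, MEM with 10% FBS) were exposed to test compounds for 1 hr at 37 C and read at Ex 540/Em 590 nm.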

[7] = qHTS assay to test for compound auto fluorescence at 535 nm (green) in HepG2 cells (AID 720675)
[8] = qHTS assay to test for compound auto fluorescence at 460 nm (blue) in HEK293 cells (AID 720678)
Summary of the method: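 Intrinsic compound fluorescence is recorded in live HEK293 cultures after overnight incubation at 37C, 5% CO2, using excitation 405 nm and emission 460 nm. Values are referenced to triamterene.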

[9] = qHTS assay to test for compound auto fluorescence at 590 nm (red) in HEK293 cells (AID 720679)
Summary of the method: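 Red autofluorescence, HEK293 cells: 2,000 cells/well; attach 4-5 hr 37C; add 23 nL cpd or DMSO; incubate o/n 37C 5% CO2; read Ex540/Em590; Rose Bengal sodium reference.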

[10] = qHTS assay to test for compound auto fluorescence at 535 nm (green) in HEK293 cells (AID 720680)
[11] = qHTS assay to test for compound auto fluorescence at 460 nm (blue) in HEK293 cell free culture (AID 720681)
Summary of the method: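 Test compounds were pinned into cell-free culture medium (DMEM with 10% FBS) and fluorescence was read directly at Ex/Em 405/460 nm. Signals were expressed as fluorescence equivalents of triamterene, with DMSO vehicle as control.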

[12] = qHTS assay to test for compound auto fluorescence at 535 nm (green) in HEK293 cell free culture (AID 720682)
Summary of the method: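 Compounds were pin-transferred into cell-free DMEM with 10% FBS, and green fluorescence was read at excitation 485 nm and emission 535 nm. Intensities were expressed as fluorescein-equivalent values.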

[13] = qHTS assay to test for compound auto fluorescence at 590 nm (red) in HEK293 cell free culture (AID 720683)
Summary of the method: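 Tox21 10K library compounds were pinned into cell-free DMEM with 10% FBS and fluorescence was read at excitation 540 nm. Activity is expressed as Rose Bengal sodium equivalency.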

[14] = qHTS assay to test for compound auto fluorescence at 590 nm (red) in HepG2 cell free culture (AID 720684)
Summary of the method: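 Measured in medium alone (MEM containing 10% FBS) following pintool addition of compound; emission at 590 nm with 540 nm excitation, referenced to Rose Bengal sodium.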

[15] = qHTS assay to test for compound auto fluorescence at 460 nm (blue) in HepG2 cell free culture (AID 720685)
Summary of the method: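 Compound (23 nL) or DMSO pinned into cell-free MEM with 10% FBS; blue fluorescence read at 405/460 nm excitation/emission, expressed as auto-fluorescence equivalency to triamterene.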

[16] = qHTS assay to test for compound auto fluorescence at 535 nm (green) in HepG2 cell free culture (AID 720686)
[17] = qHTS assay to test for compound auto fluorescence at 460 nm (blue) in HepG2 cells (AID 720687)
Summary of the method: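 Cells (2,000/well in MEM with 10% FBS) attached overnight at 37 C, then were exposed to compound or DMSO for 1 hr at 37 C, 5% CO2. Fluorescence read at Ex/Em 405/460 nm, expressed as triamterene-equivalent signal.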

[18] = biological target: Glucocorticoid receptor (Homo sapiens) (UniProt P04150); test: qHTS assay to identify small molecule agonists of the glucocorticoid receptor (GR) signaling pathway (AID 720691; active means well fitted activation curve with a large enough effect in the signal ratio in the repeat runs, not every such curve was filed as active; the % refers to the signal ratio); conditions: GR-bla HeLa, beta-lactamase reporter ratio, 18 h; activation: at 62.4 µM (top of the series) unless noted
Summary of the method: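 qHTS in GR-bla HeLa cells: 4 h settling at 37 C/5% CO2, 18 h compound incubation at 37 C, 2 h LiveBLAzer B/G FRET substrate at room temperature, fluorescence intensity measured.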

[19] = biological target: Glucocorticoid receptor (Homo sapiens) (UniProt P04150); test: qHTS assay to identify small molecule antagonists of the glucocorticoid receptor (GR) signaling pathway (AID 720692; active means well fitted inhibition curve with a large enough effect in the signal ratio in the repeat runs, not every such curve was filed as active; the % refers to the signal ratio; further: potency means the concentration at half of the fitted maximal effect)
Summary of the method: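 Inhibition of glucocorticoid signalling is measured in HeLa cells with a GRE-controlled beta-lactamase reporter; cells are co-treated with compound and 5 nM dexamethasone (final) for 18 h before FRET substrate readout.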

[20] = qHTS assay for small molecule disruptors of the mitochondrial membrane potential (AID 720635)
Summary of the method: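 HepG2 cells (2,000/well) attached overnight at 37C, then took compound for 1 hr at 37C, 5% CO2. Mito-MPS dye was added for 30 min; fluorescence was read at 490/535 nm (monomers) and 540/590 nm (aggregates).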
On the % scale 0 is the no-effect control and ±100 the full control effect.

Chain of Glucocorticoid receptor (Homo sapiens) (P04150 whole entry, looked up): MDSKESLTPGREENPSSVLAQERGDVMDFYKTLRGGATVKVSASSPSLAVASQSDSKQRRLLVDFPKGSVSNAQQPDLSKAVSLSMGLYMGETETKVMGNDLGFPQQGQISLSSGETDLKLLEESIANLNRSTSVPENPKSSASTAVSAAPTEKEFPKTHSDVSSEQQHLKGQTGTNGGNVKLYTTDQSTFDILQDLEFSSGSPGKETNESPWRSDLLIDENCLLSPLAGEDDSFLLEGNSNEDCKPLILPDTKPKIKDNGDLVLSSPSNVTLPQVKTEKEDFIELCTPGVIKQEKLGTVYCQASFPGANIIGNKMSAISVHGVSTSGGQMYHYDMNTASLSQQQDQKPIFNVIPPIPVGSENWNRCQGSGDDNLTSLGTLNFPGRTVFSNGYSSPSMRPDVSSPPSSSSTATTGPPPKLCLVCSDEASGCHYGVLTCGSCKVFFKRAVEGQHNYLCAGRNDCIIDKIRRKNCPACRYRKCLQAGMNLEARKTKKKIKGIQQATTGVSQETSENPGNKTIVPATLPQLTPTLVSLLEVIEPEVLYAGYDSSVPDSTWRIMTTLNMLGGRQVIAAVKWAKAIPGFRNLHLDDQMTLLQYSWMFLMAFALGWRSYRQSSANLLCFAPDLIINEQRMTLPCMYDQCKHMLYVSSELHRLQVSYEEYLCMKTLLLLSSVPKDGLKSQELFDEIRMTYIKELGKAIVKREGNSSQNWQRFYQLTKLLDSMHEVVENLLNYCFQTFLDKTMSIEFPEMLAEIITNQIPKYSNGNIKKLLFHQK

C=C1[C@H]2CC[C@@H]3[C@H]2C(C)(C)CCC[C@]13C
inactive: Potency [1] | Potency [2] | Potency [3] | Potency [4] | Potency [5] | Potency [6] | Potency [7] | outcome [8] | Potency [9] | outcome [10] | outcome [11] | outcome [12] | Potency [13] | Potency [14] | outcome [15] | Potency [16] | outcome [17] | Potency [18] | Potency [19]

O=C1OC(=O)C2C3C=CC(C3)C12 (configuration not stated)
inactive: Potency [1] | Potency [2] | Potency [3] | Potency [4] | Potency [5] | Potency [7] | outcome [8] | Potency [9] | outcome [10] | outcome [11] | outcome [12] | Potency [13] | Potency [14] | outcome [15] | Potency [16]

CC(=O)c1ccc2c(c1)N(CCCN(C)C)c1ccccc1S2
inactive: Potency [1] | Potency [2] | Potency [3] | Potency [4] | Potency [5] | fluorescence, relative to Rose Bengal [6] -0.407% [at 18.6 µM] | fluorescence, % of fluorescein control [7] 0.0535% [at 18.6 µM] | fluorescence, % of triamterene [8] -0.118% [at 18.6 µM] | fluorescence, % of fluorescent control [9] 0.0215% [at 18.6 µM] | fluorescence, % of fluorescein [10] -0.246% [at 18.6 µM] | fluorescence, % of fluorescent control [11] -0.103% [at 18.6 µM] | activity change [12] -0.283% [at 18.6 µM] | fluorescence, % of fluorescent control [13] -0.0325% [at 18.6 µM] | fluorescence, % of Rose Bengal [14] 0.233% [at 18.6 µM] | fluorescence, % of fluorescent control [15] 0.0422% [at 18.6 µM] | fluorescence, % of fluorescein control [16] -0.0543% [at 18.6 µM] | Potency [18] | Potency [19]

NCc1ccccc1Sc1ccccc1CO
inactive: Potency [1] | Potency [2] | Potency [3] | Potency [4] | Potency [5] | Potency [6] | Potency [7] | outcome [8] | outcome [10] | outcome [11] | outcome [12] | Potency [13] | Potency [14] | outcome [15] | Potency [16]

CCCCCCCN
inactive: Potency [1] | Potency [2] | Potency [3] | Potency [4] | Potency [5] | Potency [6] | Potency [7] | outcome [8] | Potency [9] | outcome [11] | outcome [12] | Potency [13] | Potency [14] | outcome [15] | Potency [16] | outcome [17] | Potency [19]

CN1CCN(C(c2ccccc2)c2ccccc2)CC1
inactive: Potency [1] | Potency [2] | Potency [3] | Potency [4] | Potency [5] | fluorescence, relative to Rose Bengal [6] 0.313% [at 18.6 µM] | fluorescence, % of fluorescein control [7] -0.189% [at 18.6 µM] | fluorescence, % of triamterene [8] -0.0167% [at 18.6 µM] | fluorescence, % of fluorescent control [9] -0.0303% [at 18.6 µM] | fluorescence, % of fluorescein [10] 0.0022% [at 18.6 µM] | fluorescence, % of fluorescent control [11] -0.0336% [at 18.6 µM] | activity change [12] 0.0291% [at 18.6 µM] | fluorescence, % of fluorescent control [13] 0.0321% [at 18.6 µM] | fluorescence, % of Rose Bengal [14] -0.0854% [at 18.6 µM] | fluorescence, % of fluorescent control [15] -0.0233% [at 18.6 µM] | fluorescence, % of fluorescein control [16] 0.0024% [at 18.6 µM] | fluorescence, % of fluorescent control [17] 0.0094% [at 18.6 µM] | Potency [18]

CN(C)C(=O)NC1(c2ccccc2)CCN(CC[C@@]2(c3ccc(F)c(F)c3)CN(C(=O)c3ccccc3)CCO2)CC1
inactive: Potency [1] | Potency [2] | Potency [3] | Potency [4] | Potency [5] | Potency [6] | Potency [7] | outcome [8] | Potency [9] | outcome [10] | outcome [11] | Potency [13] | Potency [14] | outcome [15] | Potency [16] | outcome [17] | Potency [18] | Potency [19]

C[C@@H](c1ncncc1F)C(O)(Cn1cncn1)c1ccc(F)cc1F (some centres not stated)
inactive: Potency [1] | Potency [2] | Potency [3] | Potency [4] | Potency [5] | Potency [6] | Potency [7] | outcome [8] | Potency [9] | outcome [10] | outcome [11] | outcome [12] | Potency [13] | Potency [14] | outcome [15] | Potency [16] | Potency [18] | Potency [19]

CC(=O)c1ccc2c(c1)N(CCCN1CCC(CCO)CC1)c1ccccc1S2
inactive: Potency [1] | Potency [2] | Potency [3] | Potency [4] | Potency [5] | fluorescence, relative to Rose Bengal [6] -0.311% [at 18.6 µM] | fluorescence, % of fluorescein control [7] 0.043% [at 18.6 µM] | fluorescence, % of triamterene [8] -0.0315% [at 18.6 µM] | fluorescence, % of fluorescent control [9] -0.278% [at 18.6 µM] | fluorescence, % of fluorescein [10] -0.0765% [at 18.6 µM] | fluorescence, % of fluorescent control [11] -0.0632% [at 18.6 µM] | activity change [12] -0.164% [at 18.6 µM] | fluorescence, % of fluorescent control [13] -0.134% [at 18.6 µM] | fluorescence, % of Rose Bengal [14] 0.583% [at 18.6 µM] | fluorescence, % of fluorescent control [15] -0.0052% [at 18.6 µM] | fluorescence, % of fluorescein control [16] 0.041% [at 18.6 µM] | fluorescence, % of fluorescent control [17] -0.011% [at 18.6 µM] | Potency [18] | Potency [19]

O=C(OCCCCCCOC(=O)c1ccccc1)c1ccccc1
inactive: Potency [1] | Potency [2] | Potency [3] | Potency [4] | Potency [5] | Potency [20] | Potency [7] | outcome [8] | Potency [9] | outcome [11] | outcome [12] | Potency [13] | Potency [14] | outcome [15] | Potency [16] | outcome [17] | Potency [18]

COc1cc2nc(N3CCN(C(=O)C4COc5ccccc5O4)CC3)nc(N)c2cc1OC (configuration not stated)
inactive: Potency [1] | Potency [2] | Potency [3] | Potency [4] | Potency [5] | Potency [20] | Potency [6] | Potency [7] | outcome [8] | Potency [9] | outcome [10] | outcome [11] | outcome [12] | Potency [13] | Potency [14] | outcome [15] | Potency [16] | outcome [17]

Nc1ccccc1S(=O)(=O)c1ccccc1
inactive: Potency [1] | Potency [2] | Potency [3] | Potency [4] | Potency [5] | Potency [6] | Potency [7] | outcome [8] | Potency [9] | outcome [10] | outcome [11] | outcome [12] | Potency [13] | Potency [14] | outcome [15] | Potency [16] | outcome [17]

C[C@H](CCC(=O)O)[C@H]1CC[C@H]2[C@@H]3CC[C@@H]4C[C@H](O)CC[C@]4(C)[C@H]3C[C@H](O)[C@]12C
active: Potency [19] 49.1 µM
inactive: Potency [1] | Potency [2] | Potency [3] | Potency [4] | Potency [5] | Potency [6] | Potency [7] | outcome [8] | outcome [10] | outcome [11] | outcome [12] | Potency [13] | Potency [14] | outcome [15] | Potency [16] | outcome [17] | Potency [18]
